In publication PMC4552634, “A New Set of Chemical Starting Points with Plasmodium falciparum Transmission-Blocking Potential for Antimalarial Drug Discovery” (PLoS ONE, 2015):
About 3,200 (25%) of roughly 13,000 compounds showed an effect of 50% or more. The list shows a part of the results.

system: P. falciparum stage V gametocytes; set-up: BacTiter-Glo ATP luminescence viability of purified stage V gametocytes in 384-well plates, per cent inhibition versus DMSO; conditions: 48 h, 5 µM; inhibitor

Compound | % Inhibition [%]
CCN(CC)CCN(Cc1ccc(-c2ccc(C(F)(F)F)cc2)cc1)C(=O)Cn1c(CCc2cccc(F)c2F)c(C)c(=O)c2ccccc21 [TCMDC-141313] | 76.85
COc1cccc2c(C)cc(NCc3ccc(Cl)cc3)nc12 [TCMDC-125774] | -17.6
CCCN(CCC)CCCN(CCCN(CCC)CCC)c1cc(C)nc(Nc2ccc(Cl)cc2)n1 [TCMDC-137773] | 63.95
c1ccc(C2CCC(N3CCC(N4CCN(c5ccccc5)CC4)CC3)CC2)cc1 (stereo not drawn) [TCMDC-124572] | 20.28
Cl.Oc1ccc(C2CNCCc3c2cc(O)c(OCc2ccccc2)c3Cl)cc1 (stereo not shown) [TCMDC-141979] | 17.32
NC(N)=NC(=O)Nc1cc(Cl)c(Cl)c(Cl)c1 [TCMDC-137465] | -8.846
COc1ccc(C(=O)N[C@@H](CC(C)C)C(=O)NC2CC[C@@H](C)N(C(=O)Nc3ccc(Cl)cc3)CC2=O)cc1OCCN1CCOCC1 (stereo partly drawn) [TCMDC-134276] | -74.97
O=C(NCC1CCN(CC2CCCCC2)C1)c1cc(-c2cccc(Cl)c2)cs1 (stereo not shown) [TCMDC-134423] | 42.83
Oc1ccc(CCCNc2nc(NCc3ccccc3-c3ccccc3)nc(N3CCNCC3)n2)cc1 [TCMDC-133391] | 23.94
C/C=C/COc1ccc2ccccc2c1CNCCCCCCCCNCc1c(OC/C=C/C)ccc2ccccc12 [TCMDC-137844] | 118.6
COc1ccccc1C(=O)Nc1cccc(N2CCC(NCc3ccc(-n4cccn4)cc3)CC2)c1 [TCMDC-124643] | 0.3581
FC(F)(F)c1ccc2[nH]c(-c3ccc(-c4cccc(CNCC5CCCO5)c4)s3)nc2c1.O=C(O)C(F)(F)F (stereo not drawn) [TCMDC-133099] | -9.129
Nc1nc(N)c2c(ccc3c2ccn3Cc2ccccc2)n1 [TCMDC-141977] | 66.05
CN(C)c1cc(N/N=C/c2cc(Cl)ccc2O)nc(N(C)C)n1 [TCMDC-125812] | -69.18
CCN(CCCN1CCCCC1)c1cc(C)nc(Nc2ccc(Br)cc2F)n1 [TCMDC-132428] | 4.971
COc1ccc(NC(=O)/C=C/c2ccccc2Cl)cc1OCCN1CCC(c2nc3ccccc3[nH]2)CC1 [TCMDC-140921] | -39.17
CN1CCC(C(=O)Nc2ccc(-c3ccc(-c4nc5ccccc5[nH]4)s3)cc2)CC1 [TCMDC-132179] | 54.96
CCOC(=O)N1CCN(CCCNc2c3ccc(Cl)cc3nc3ccc(OC)cc23)CC1 [TCMDC-137480] | 40.55
CC(C)c1ccc(CN2CCC(CNC(=O)c3cc(-c4ccccc4F)cs3)C2)cc1 (stereo not shown) [TCMDC-134436] | 107.7
CCOC(=O)c1cc(C(=O)OC)c2ccccn12 [TCMDC-124299] | 4.818
CCn1ccc2c(N3CCCS3(=O)=O)cc(C(=O)N[C@@H](Cc3ccccc3)[C@H](O)CNC(C)(C)CCCC(C)C)cc21 [TCMDC-135312] | 65.79
NC(=O)c1ccccc1OCC(=O)Nc1cccc(-c2cccc(-c3nc4ccccc4[nH]3)c2)c1 [TCMDC-132127] | 20.22
Cc1nnsc1C(=O)Nc1cccc(-c2cccc(-c3nc4ccc(F)cc4[nH]3)c2)c1 [TCMDC-137081] | 77.92
CCCCCN1C(=O)N(c2ccc(Cl)c(Cl)c2)C(N(O)C(=O)Nc2ccc(Cl)c(Cl)c2)C1(C)C (stereo not drawn) [TCMDC-124134] | 67.16
CC(C)NC[C@@H](O)[C@H](Cc1ccccc1)NC(=O)c1cc2c3c(c1)c(C(C)C)cn3CCS(=O)(=O)N2C [TCMDC-135532] | 49.45

Compound | % Inhibition [%]
Cc1nc(N)nc(N)c1OCCCCCCOc1ccccc1 [TCMDC-131354] | -4.555
CC(C)c1cccc(OCC2CCN(c3ncc(C(=O)Nc4ccccc4)cc3Cl)CC2)c1 [TCMDC-134262] | 5.5
Cc1[nH]c(C)c(-c2ccc(Oc3ccccc3)cc2)c(=O)c1Br [TCMDC-137410] | 67.24
CCCCC(=O)Nc1cc(=O)[nH]c2nc(-c3ccc(Cl)cc3)nn12 [TCMDC-125002] | 1.203
Nc1ncnc2cc(-c3cccc(NC(=O)Nc4ccccc4)c3)sc12 [TCMDC-135255] | -37.99
CN(C(=O)Nc1ccc(C(F)(F)F)cc1)C1CCN(CCCCCNC(=O)/C=C/c2ccc(Cl)c(Cl)c2)CC1 [TCMDC-139524] | 54.85
COc1cccc(CNc2noc(-c3c(-c4ccccc4)noc3C)n2)c1OC [TCMDC-134204] | 10.03
CN1CCC(N(Cc2ccc(-c3ccc(C(F)(F)F)cc3)cc2)C(=O)Cn2c(SCc3cccc(F)c3F)cc(=O)c3c2CCC3)CC1 [TCMDC-141319] | 92.96
O=C(N[C@H]1CCN(Cc2ccc(OC3CCN(Cc4ccccc4)CC3)c(Br)c2)C1)c1ccc(Cl)c(Cl)c1 [TCMDC-140286] | 18.35
COc1cc(Cc2cnc(N)nc2N)c2ccsc2c1OC [TCMDC-137762] | -4.679
O=C(CCc1cccnc1)Nc1ccc(-c2cccc(-c3nc4ccc(F)cc4[nH]3)c2)cc1 [TCMDC-132146] | -0.1199
O=C(Nc1cccc(C(F)(F)F)c1)NC1CCN(c2ccnc3cc(Cl)ccc23)CC1 [TCMDC-133567] | -12.77
CN(C)CCOc1cc(NC(=O)Nc2cccc3c(-c4ccncc4)cccc23)ccc1I [TCMDC-139143] | 27.84
COc1ccccc1C1CCN(C2CCC(NC(=O)/C=C/c3cc(F)cc(F)c3)CC2)CC1 (stereo not shown) [TCMDC-133492] | -91.94
COc1ccc(/C=C/C(=O)N2CCc3cc4nccc(N5CCN6CCC[C@H]6C5)c4cc32)cc1 [TCMDC-140046] | -29.41
O=C(NNC(=O)c1ccc(CN2CCC(c3nc4ccccc4[nH]3)CC2)cc1)Nc1ccc(Oc2ccccc2)cc1 [TCMDC-135310] | 0.2458
COc1ccc(NC(=O)c2cc(NC(=O)C3(N)CC3)c(=O)n(Cc3ccc(C(N)=O)cc3)c2)cc1 [TCMDC-136554] | 19.66
Cc1ccc(NC(=O)c2ccc(CN3CCCN(Cc4cccc(O)c4)CC3)cc2)cc1 [TCMDC-136398] | -12.68
Cc1cc(N[C@@H](CC(C)C)C(=O)NC2CCCC2)nc(NCC2CCCCC2)n1 [TCMDC-134936] | -32.07
FC(F)(F)c1ccc2nc(-c3cccc(-c4cccc(CN5CCN(c6ccncc6)CC5)c4)c3)[nH]c2c1 [TCMDC-132911] | -29.28
CN(C)C1CCN(Cc2ccc(N3CCN(Cc4cccc5[nH]ccc45)CC3)nc2)CC1 [TCMDC-125091] | 12.57
COc1ccccc1CNC(=O)c1cc(OC)c(OC)cc1NC(=O)c1cccs1 [TCMDC-125022] | 22.04
Oc1ccc2[nH]c(-c3cccc(F)c3)nc2c1CN1CCCC1 [TCMDC-136531] | -40.99
COc1cc2nc(N3CCN(C(=O)c4ccc(N(C(=O)OC(C)(C)C)C(=O)OC(C)(C)C)cc4)CC3)nc(N)c2cc1OC [TCMDC-131899] | 9.334
